# According to PubChem BioAssay (NCI):
# Compounds without any hit were thinned out: in the full panel of roughly 79,000, 15% have a hit. A number with no mark means an inactive call. Active and inactive are the calls of the source. Rule as the data show it: active = growth inhibition above about 70%; inactive = the rest.
# What was measured:
# [1] = NCI Yeast Anticancer Drug Screen. Data for the rad50 strain (AID 155);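 also: 0% = growth of vehicle-only cultures of the same strain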; settings: S. cerevisiae rad50 strain growth inhibition, stronger effect = higher value
# How it was run: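 Growth of the mutant yeast was measured after compound exposure and referenced to vehicle-treated cultures.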
# [2] = NCI Yeast Anticancer Drug Screen. Data for the mec2-1 strain (AID 157); settings: S. cerevisiae mec2-1 strain, stronger effect = higher value
# How it was run: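 Test agents were screened against the mec2-1 yeast strain, with defined DNA repair or cell cycle alteration. Growth was scored as inhibition against vehicle-only controls.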
# [3] = NCI Yeast Anticancer Drug Screen. Data for the sgs1 mgt1 strain (AID 161);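 also: 0% = growth of cultures given vehicle only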; settings: S. cerevisiae sgs1 mgt1 strain, stronger effect = higher value
# How it was run: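 Genetically altered yeast, compound exposure, growth inhibition relative to vehicle.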
# [4] = NCI Yeast Anticancer Drug Screen. Data for the cln2 rad14 strain (AID 165);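 also: 0% = growth equal to vehicle treated cultures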; settings: S. cerevisiae cln2 rad14 strain, stronger effect = higher value
# How it was run: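 Growth of compound-exposed yeast (cln2 rad14 genotype) measured and expressed as inhibition relative to vehicle.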
# [5] = NCI Yeast Anticancer Drug Screen. Data for the bub3 strain (AID 167); settings: S. cerevisiae bub3 mutant strain, stronger effect = higher value
# How it was run: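 Whole-cell yeast assay. The mutant strain was incubated with compounds, and growth inhibition was determined by comparison with vehicle-treated cells.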
# [6] = NCI Yeast Anticancer Drug Screen. Data for the mlh1 rad18 strain (AID 175); settings: S. cerevisiae mlh1 rad18 strain growth inhibition, stronger effect = higher value
# How it was run: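 In this whole-cell yeast screen, a strain with altered DNA damage repair is challenged with compound, and its growth is measured against matched vehicle-treated controls.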
# [7] = at 5.0 µM (retest, dose inferred, filed as 0.5)
# [8] = at 50.0 µM (retest, dose inferred, filed as 5.0)
Compound,"growth inhibition [1, 7]","growth inhibition [1, 8]",growth inhibition ([1]; at 50.0 µM),"growth inhibition [2, 7]","growth inhibition [2, 8]",growth inhibition ([2]; at 50.0 µM),"growth inhibition [3, 7]","growth inhibition [3, 8]",growth inhibition ([3]; at 50.0 µM),"growth inhibition [4, 7]","growth inhibition [4, 8]",growth inhibition ([4]; at 50.0 µM),"growth inhibition [5, 7]","growth inhibition [5, 8]",growth inhibition ([5]; at 50.0 µM),"growth inhibition [6, 7]","growth inhibition [6, 8]",growth inhibition ([6]; at 50.0 µM)
O=P(c1ccccc1)(c1ccccc1)c1ccccc1.O=P(c1ccccc1)(c1ccccc1)c1ccccc1.S=C=[N][Sn]([N]=C=S)([N]=C=S)[c]1ccccc1,58%,98% (active),99.5% (active),21%,99% (active),99.5% (active),62%,99% (active),99% (active),-2%,98% (active),97.8% (active),-2%,99% (active),99.2% (active),72% (active),99% (active),97.7% (active)
CCCOc1ccc(/C=C/[N+](=O)[O-])cc1,11%,17%,52.3%,-1%,17%,96.3% (active),-1%,11%,50.9%,1%,20%,93.5% (active),-1%,13%,37%,3%,11%,36%
CC(C)(C)[CH2][Hg][Cl],100% (active),100% (active),99.7% (active),100% (active),100% (active),99.5% (active),100% (active),99% (active),99.5% (active),100% (active),99% (active),98.7% (active),100% (active),100% (active),99.5% (active),99% (active),99% (active),99.5% (active)
CC(C(=O)C1CCCCC1)[n+]1ccccc1 (configuration not stated),1%,-2%,-1.2%,1%,1%,1.3%,0%,-2%,-2.3%,9%,-2%,48.5%,3%,1%,11.2%,-4%,-6%,-5.85%
COc1ccc2c3c1OC1C(=O)C4CC5(c6c(O)ccc(O)c64)C(C2)N(C)CCC315 (configuration not stated),-6%,99% (active),98.5% (active),-2%,92% (active),99% (active),-6%,99% (active),99.1% (active),-14%,98% (active),98.1% (active),-3%,99% (active),98.5% (active),13%,99% (active),99% (active)
N.N.N.N.N.N#N.[Cl-].[Os+7],18%,78% (active),55.5%,17%,87% (active),59.4%,33%,90% (active),60.9%,14%,45%,57.4%,30%,91% (active),59.1%,31%,89% (active),74% (active)
O=S(=O)([O-])[O-].[Fe+2].c1ccc(/C(=N\Nc2ccccn2)c2ccccn2)cc1,3%,33%,12.9%,-2%,39%,82.2% (active),-4%,22%,16.1%,-3%,-8%,13.5%,1%,1%,1.75%,-3%,7%,25.8%
CCC[CH2][Sn]1([CH2]CCC)[O]C(=O)c2cccc(C)c2[O]1,86% (active),96% (active),96.7% (active),89% (active),98% (active),97.7% (active),88% (active),94% (active),96.3% (active),86% (active),97% (active),93.3% (active),88% (active),97% (active),95.9% (active),87% (active),95% (active),98.2% (active)
CN(C)C(=O)Oc1c(Cl)cc(Cl)c(Cl)c1Cl,4%,16%,13.9%,1%,9%,-10.9%,6%,12%,22%,5%,7%,36.1%,2%,8%,-36%,19%,28%,37.5%
